MK inhibit: S. pneumoniae mevalonate kinase inhibition; purified MK, PK/LDH-coupled NADH absorbance 340 nm; inhibition, % at 10 µM; 0.48% of 65,000 active; AID 555;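 active means ranked among the strongest by inhibition in the single 10 µM screen, a fixed top-ranked set picked for dose follow-up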
Autofluor 339: intrinsic fluorescence of library compounds, ex339/em460 – biochemical, MLSMR library, data from DPM-DC assay, artefact control, profiling panel; compound autofluorescence, ex339/em460 nm, NADH buffer; stronger effect = higher value; 1 = no-compound wells, NADH background; fluorescence fold increase at 10 µM; 5.5% of 65,000 active;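 active means at 10 µM, mean starting fluorescence two-fold or more over control wells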;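 further: signal is the first read of a kinetic run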
DPM-DC inhibit: inhibitors of Streptococcus pneumoniae diphosphomevalonate decarboxylase | calls only at 10 µM | purified DPM-DC, PK/LDH coupled NADH fluorescence | 0.49% of 65,000 active;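 active means the 320 compounds with the highest percent inhibition in the single-dose primary screen, excluding strongly autofluorescent ones, cut at about 32% in these data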;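 further: kinetic rate of NADH fluorescence loss reporting ADP formed by the decarboxylase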
Spn PMK inh: blocks S. pneumoniae phosphomevalonate kinase; purified PMK, PK/LDH-coupled NADH absorbance 340 nm; inhibition, % at 10 µM; 0.49% of 65,000 active;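 active means top-ranked compounds by inhibition in the single 10 µM screen, taking a fixed number of the strongest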;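 further: 0% = full reaction with DMSO carrier and 100% = background rate without enzyme reaction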
Abs 340nm: compounds absorbing at 340 nm | fold change at 10 µM | 65,000 tested, under 10 active | compound absorbance at 340 nm, fold over control;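 active means at 10 µM dose, initial 340 nm absorbance at least 2 fold that of control wells; inactive means change under 2 fold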;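 further: initial absorbance extrapolated from kinetic A340 decline of NADH oxidation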
NADH enzymes: inhibition of NAD/NADH coupling enzymes, library profiling. IC50, µM (top dose mostly 10 µM), inactives show top-dose inhibition. 0.02% of 65,000 active. coupled PK/LDH NADH assays, four targets. AID 774;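 active means single-dose screening hits from any of four coupled enzyme assays that gave an IC50 when retested across doses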;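 further: the DPM-DC format reads NADH fluorescence rather than 340 nm absorbance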
An asterisk follows results filed as active; i = inactive; · = no result given; + = active, no number. Sampled rows, rich in hits. Any-hit rate of the full collection: about 6.8%.

SMILES	MK inhibit	Autofluor 339	DPM-DC inhibit	Spn PMK inh	Abs 340nm	NADH enzymes
COc1cc(S(=O)(=O)N2CCOCC2)ccc1NC(=O)COC(=O)c1ccccn1	10.0	1.03	i	12.0	1	3.0%
Cc1cccc(C)c1OCCCCc1c(C)n[nH]c1C	12.0	1.15	i	0.0	1.01	4.0%
CCN(CC)c1nc(N2CCOCC2)c(C#N)c2c1CN(C)CC2	17.0	1.12	i	2.0	1.1	6.0%
Cc1c(C)c2ccc(OCC(=O)N(C)C)c(C)c2oc1=O	15.0	3.68*	·	11.0	1.19	13.0%
Cc1c(C)c2cc(Cl)c(O)c(CN3CCCC(C)C3)c2oc1=O (centres undefined)	2.0	2.35*	·	6.0	1.06	4.0%
N=c1oc2c3c4c(cc2cc1C(=O)Nc1ccccc1)CCCN4CCC3	2.0	1.55	i	0.0	1.05	1.0%
COC(=O)c1ccc(C(=O)OC)c(NS(C)(=O)=O)c1	13.0	1.23	i	0.0	1.03	5.0%
O=c1cc(-c2ccc3c(c2)OCO3)oc2ccccc12	0.0	3.65*	·	8.0	1.18	4.0%
CCN(CC)c1ccc2cc(C(=O)Nc3ccc(-n4cnnn4)c(OC)c3)c(=O)oc2c1	9.0	1.58	i	0.0	1.06	8.0%
Cc1cccn2c(=O)c3cc(C(=O)N4CCc5ccccc54)n(C)c3nc12	8.0	2.51*	i	10.0	1.03	9.0%
CCCn1c(=NC(=O)c2ccncc2)c(C#N)cc2c(=O)n3cccc(C)c3nc21	0.0	3.6*	·	9.0	1.08	5.0%
Cc1nn(C(=O)CCCC(=O)n2nc(C)c(Cl)c2C)c(C)c1Cl	12.0	1.11	i	5.0	1.12	6.0%
CCc1ccc2[nH]cc(C(=O)N3CCCCCC3)c(=O)c2c1	5.0	1.04	i	10.0	1.07	6.0%
CN(CC(=O)N1CCc2ccccc21)S(=O)(=O)c1ccc(Br)s1	0.0	1.12	i	14.0	1.02	5.0%
CC1=C(C#N)C(C)C2=C(CC(C)(C)CC2=O)N1 (centres undefined)	7.0	2.12*	·	0.0	1.1	4.0%
Cc1csc(NC(=O)C2CCC(C)(C(=O)O)C2(C)C)n1 (centres undefined)	5.0	1.08	i	29.0*	1	11.0%
CCOCCCNc1ncnc2c1[nH]c1ccccc12	6.0	1.67	i	8.0	1.01	4.0%
COc1ccc(C(CC(=O)O)NC(=O)OC(C)(C)C)cc1 (centres undefined)	2.0	1.02	i	0.0	1.03	1.0%
O=c1c2c3nc4ccccc4nc3n(Cc3ccccc3)c2ncn1Cc1ccco1	11.0	3.28*	i	0.0	1.07	12.0%
CCCc1cc(NCCCCO)n2c(nc3ccccc32)c1C#N	5.0	2.43*	·	10.0	1	8.0%
COCC(COCCCNC(=O)Nc1ccc(Br)cc1)OC (centres undefined)	0.0	1.14	i	1.0	1.03	0.0%
CC(C)(CO)NC(=O)C(c1ccccc1)c1ccccc1	11.0	1.06	+	0.0	1.02	36.0%
O=C(Nc1ccc2oc(-c3cccnc3)nc2c1)c1cccnc1	5.0	1.6	i	19.0	1.05	8.0%
COc1cccc(C(=O)Nc2ccc3nc(N4CCN(c5ncccn5)CC4)cc(C)c3c2)c1OC	10.0	1.38	i	0.0	1.04	5.0%
CCN1CCN(C(=O)c2cnn3c(C(F)F)cc(-c4ccc(C)cc4)nc23)CC1	9.0	2.27*	i	9.0	1.12	13.0%
SMILES	MK inhibit	Autofluor 339	DPM-DC inhibit	Spn PMK inh	Abs 340nm	NADH enzymes
CCC(=O)c1cc2c(cc1NC(=O)C(C)C)OCCO2	3.0	2.06*	i	11.0	1.03	5.0%
COCC(C)n1c(C)cc(C(=O)COC(=O)c2ccc3ncsc3c2)c1C (centres undefined)	8.0	1.11	i	16.0	1.06	8.0%
COc1ccc2cc(CN(Cc3cccnc3)S(=O)(=O)c3ccccc3)c(=O)[nH]c2c1	7.0	2.02*	i	11.0	1.09	11.0%
CCOc1ccc(N2CC(C(=O)Nc3cccc(C)c3C)CC2=O)cc1 (centres undefined)	5.0	1.05	i	0.0	0.96	1.0%
Cc1cc(C)c2c(=O)n(CC(=O)NCCCN3CCOCC3)sc2n1	23.0	1.21	i	10.0	0.99	10.0%
CSc1nc2nc(-c3ccccc3)cc(C(F)(F)F)n2n1	2.0	3.83*	·	3.0	1.17	3.0%
Cc1cc2n(n1)C(c1ccc3c(c1)OCO3)Nc1c(C)cccc1-2 (centres undefined)	12.0	2.21*	i	7.0	0.98	9.0%
O=S(=O)(c1ccccc1)c1nc(-c2cccs2)oc1NCC1CCCO1 (centres undefined)	0.0	1.12	i	5.0	1.06	3.0%
Cc1onc(-c2ccccc2Cl)c1C(=O)Nc1ccc(-c2cn3cccnc3n2)cc1	0.0	5.24*	·	18.0	1.09	9.0%
Cc1cccc(NC(=O)Cn2c(C)c(C#N)c3ccccc32)c1C	1.0	1.1	i	8.0	1.02	3.0%
CCC(=O)Oc1ccc(-c2nc(-c3cccnc3)no2)cc1	11.0	1.09	i	11.0	1.01	7.0%
COc1ccccc1NS(=O)(=O)c1cccc2cccnc12	51.0*	1.13	i	5.0	1.05	26.0%
COc1ccc(-c2nsc3c(N4CCN(C(=O)c5ccco5)CC4)ncnc23)cc1	9.0	2.79*	+	11.0	1.08	18.0%
Nc1ccc2nc3n(c(=O)c2c1)CCC3	6.0	2.11*	·	12.0	1.08	9.0%
CCn1c(=O)c2cc(C(=O)N3CCOCC3)sc2c2ccccc21	6.0	2.14*	·	3.0	1.12	5.0%
Cn1nc(CC(=O)Nc2ncc(Br)s2)c2ccccc2c1=O	0.0	1.07	i	25.0*	1.04	8.0%
O=c1cc(-c2ccco2)oc2ccc(Cl)cc12	7.0	2.35*	·	5.0	1.05	2.0%
CCCOc1cc(CN2CCCCC2)cc(C(C)=O)c1	·	1.03	i	0.0	1.04	3.0%
CC1CCCN(C(=O)c2cc3c(-c4ccc(Cl)cc4)nn(C)c3s2)C1 (centres undefined)	2.0	1.04	i	0.0	1.01	4.0%
Cc1cc(N2CCN(c3ccccn3)CC2)n2c(nc3ccccc32)c1C#N	12.0	2.24*	i	3.0	1.04	11.0%
c1cncc(Nc2nc(-c3cccs3)cs2)c1	7.0	1.12	i	0.0	1.03	3.0%
O=C(OCCCCN1C(=O)c2ccccc2C1=O)c1n[nH]c2ccccc12	3.0	1.03	i	11.0	1.01	2.0%
Cc1oc2cc(O)ccc2c(=O)c1Oc1ccccc1	5.0	2.25*	·	0.0	1.12	3.0%
CCOC(=O)Cc1csc(NC(=O)CSc2ncnc3c2cnn3-c2ccc(OC)cc2)n1	11.0	2.45*	i	12.0	0.99	9.0%
